# Assay results as given in PubChem BioAssay (NCATS).
# Results filed as inconclusive are left out. Entries that show only a call come without a potency. Unmarked numbers belong to inactive results. Active and inactive are the calls of the source. Calls follow the shape of the dose curve; as a rule, active = well fitted activation curve with a large enough effect; inconclusive = small, poorly fitted or top-dose-only effect; inactive = flat fitted curve, though single readings scatter.
# Assay: Primary redox qHTS assay for identification of artifact compounds. (AID 1845223)
# Details: Amplex Red/HRP redox cycling with DTT, fluorescence; series mostly up to 53.8 µM
# Outline: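 Amplex Red (25 uM) and HRP (250 mU/mL) in HBSS, with compounds for 15 min, then 250 uM DTT for 30 min, room temperature, dark. Fluorescence 525/598 nm read; normalized to DMSO and 10 uM DA3003; Hill fit.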
Compound,Potency,redox activity (% of DA3003)
OCC1OC(Oc2cc(O)cc(/C=C/c3ccc(OC4OC(CO)C(O)C(O)C4O)cc3O)c2)C(O)C(O)C1O (centres undefined),inactive,–
CC(=C\C(C)O)/C=C(\C)C(=O)CC1CC(CC(N)=O)CC(=O)O1 (centres undefined),inactive,–
O=C(OC1C=C(CO)C2C(OC3OC(CO)C(O)C(O)C3O)OC=CC12O)c1ccc(O)cc1 (centres undefined),inactive,–
C=CC(C)(O)CCC1C(C)(O)CCC2C(C)(C)CCCC21C (centres undefined),inactive,–
O=S(=O)(O)c1ccc(Nc2ncnc3c2ncn3[C@@H]2O[C@H](CO)[C@@H](O)[C@H]2O)cc1,inactive,–
C=CC(C)(O)CC/C=C(\C)C(=O)O[C@@H]1[C@@H](O)[C@H](OC(C)(C=C)CC/C=C(\C)C(=O)O[C@@H]2O[C@H](CO)[C@@H](O)[C@H](O)[C@H]2O)O[C@H](CO)[C@H]1OC(=O)/C(C)=C/CCC(C)(O)C=C (some centres undefined),–,-5.92% [at 11.5 µM]
C[C@H]1[C@@H](O)[C@H](O)C2[C@]3(C)C([C@@H](O)[C@H]4OC(=O)[C@@H]1[C@@]24C)[C@](C)(O)C=C[C@H]3O[C@@H]1O[C@H](CO)[C@@H](O)[C@H](O)[C@H]1O (some centres undefined),inactive,–
COc1c2c(c(C)c3c1C(=O)OC3)OC1(C)CC(O)C34OC(O)(CCC3(C)C1C2)OC4(C)C (centres undefined),inactive,–
C[C@H]1/C=C/C=C/C=C/C=C/C=C/[C@@H](O)[C@H](C(=O)O)[C@H](O)C[C@H](O)CCC[C@H](O)C[C@H](O)C[C@H](O)[C@@H](C)C(=O)O[C@@H]1C,inactive,–
CC1(C)CCC[C@@]2(C)[C@H]1[C@H](O)C=C(CO)[C@]2(O)CO,inactive,–
CNC(=O)c1ccc2c(c1)CCO[C@H]2CCN1CCN(c2ccc(C(N)=O)cc2)CC1,inactive,–
COc1cc(O)c2c(c1Cl)CC(C)OC2=O (centres undefined),inactive,–
OC[C@H]1O[C@@H](OCCc2ccccc2)[C@H](O)[C@@H](O)[C@@H]1O,inactive,–
C=C1CC[C@H]2[C@@](C)(CCC(OC3OC(CO)C(O)C(O)C3O)[C@@]2(C)CO)C1C(=O)CC1=CCOC1=O (some centres undefined),inactive,–
C=C1[C@H](OC(C)=O)[C@H]2[C@@H](OC(C)=O)C(C)C[C@]2(OC(C)=O)C(=O)[C@H](C)/C=C/C(C)(C)C(=O)[C@H](OC(=O)C(C)C)[C@H]1OC(C)=O (some centres undefined),inactive,–
CC(=O)OCC1=CCC2C(C)(C)CCCC2(C)C12CCC(C)(CC(=O)O)O2 (centres undefined),inactive,–
C=C1C(O)CC2C(C(=O)O)=COC(O[C@@H]3O[C@H](COC(=O)c4ccc(O)cc4)[C@@H](O)[C@H](O)[C@H]3O)C12 (some centres undefined),inactive,–
CC1=C2CC(C)(C)CC2C(O)C2=C(C1)C(=O)OC2O (centres undefined),inactive,–
CCOc1nc2c(N)ncnc2n1CC,inactive,–
COC(=O)C1=CO[C@@H](O[C@@H]2O[C@H](CO)[C@@H](O)[C@H](O)[C@H]2O)C2C1CC(O)C2C (some centres undefined),inactive,–

Compound,Potency,redox activity (% of DA3003)
C=C1CC/C=C(/C(=O)O)CCC2C1CC2(C)C (centres undefined),inactive,–
COc1ccc(CCc2nc3cc(-c4c(C)noc4C)ccc3n2C[C@H](C)N2CCOCC2)cc1Cl,inactive,–
COc1cc(O)cc2c1C(=O)OC(C)CCCCCCC2 (centres undefined),inactive,–
CC[C@H]1OC(=O)[C@H](C)[C@@H](O[C@H]2C[C@@](C)(OC)[C@@H](O)[C@H](C)O2)C(C)[C@@H](O[C@@H]2O[C@H](C)C[C@H](N(C)C)[C@H]2O)[C@](C)(O)C[C@@H](C)CN(C)[C@H](C)[C@@H](O)[C@]1(C)O (some centres undefined),inactive,–
C=Cc1cc2oc(-c3ccc(O)c(F)c3)nc2cc1O,inactive,–
COc1cc(C(=O)OC[C@@]2(O)CO[C@@H](O[C@H]3[C@H](Oc4ccc(O)cc4)O[C@H](CO)[C@@H](O)[C@@H]3O)[C@@H]2O)cc(OC)c1O,inactive,–
CC1=C(CC/C(C)=C/C(=O)O)[C@@]2(C)CCCC(C)(C)C2CC1=O (some centres undefined),inactive,–
CC(CNS(=O)(=O)C(C)C)c1ccc(-c2ccc(C#N)cc2)cc1 (centres undefined),inactive,–
O=C(O)Cc1cn([C@@H]2OC[C@@H](O[C@@H]3O[C@H](CO)[C@@H](O)[C@H](O)[C@H]3O)[C@H](O)[C@H]2O[C@@H]2O[C@H](CO)[C@@H](O)[C@H](O)[C@H]2O)c2ccccc12,inactive,–
CC1=CC[C@@]2(C)CC[C@@](O)(C(C)C)[C@@H]2[C@@H](O)C1,inactive,–
CSCC1OC(n2cnc3c(N)ncnc32)C(O)C1O (centres undefined),inactive,–
N#CN1CCC[C@@H](n2nc(-c3ccc(Oc4ccc(F)cc4F)cc3)c(C(N)=O)c2N)C1,inactive,–
COc1cc(OC)cc(-c2ccc3c(-c4ccc(F)cc4)[nH]nc3n2)c1,inactive,–
O=C(O)c1ccncc1Nc1nn(CCN2CCC(F)(F)CC2)c2ccc(F)cc12,inactive,–
C=C(C)[C@@H]1CC[C@]2(CO)CC[C@]3(C)[C@H](CC[C@@H]4[C@@]5(C)CC[C@H](O)C(C)(C)[C@@H]5CC[C@]43C)[C@@H]12,inactive,–
CCC(CC)CC1(C(=O)Nc2ccccc2SC(=O)C(C)C)CCCCC1,inactive,–
COC(=O)C1=CO[C@@H](O[C@@H]2O[C@H](CO[C@@H]3O[C@H](CO)[C@@H](O)[C@H](O)[C@H]3O)[C@@H](O)[C@H](O)[C@H]2O)[C@@H]2C(CO)=CC[C@H]12,inactive,–
CCC(=O)N1CCc2cc(OC)c(O)cc2C1,inactive,–
COc1cnc(-c2ccc(Cn3c(CC(C)(C)C(=O)O)c(SC(C)(C)C)c4cc(OC[C@@H]5Cc6ccccc6N5C(C)=O)ccc43)cc2)nc1,inactive,–
